From PubChem
Only a selection was taken, and hits are over-represented in it overall.
TNAP act DEA – activates human TNAP at intermediate phosphate acceptor concentration | P05186 | purified TNAP, CDP-star luminescence, 100 mM DEA, 30 min; stronger effect = higher value; scale: 0 levamisole-inhibited, 1 vehicle-only enzyme | activation factor at 20 µM | 64,000 tested, under 10 active;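 active = activation factor of at least 2 at 20 µM, relative to controls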
Target sequence (P05186 whole entry, looked up): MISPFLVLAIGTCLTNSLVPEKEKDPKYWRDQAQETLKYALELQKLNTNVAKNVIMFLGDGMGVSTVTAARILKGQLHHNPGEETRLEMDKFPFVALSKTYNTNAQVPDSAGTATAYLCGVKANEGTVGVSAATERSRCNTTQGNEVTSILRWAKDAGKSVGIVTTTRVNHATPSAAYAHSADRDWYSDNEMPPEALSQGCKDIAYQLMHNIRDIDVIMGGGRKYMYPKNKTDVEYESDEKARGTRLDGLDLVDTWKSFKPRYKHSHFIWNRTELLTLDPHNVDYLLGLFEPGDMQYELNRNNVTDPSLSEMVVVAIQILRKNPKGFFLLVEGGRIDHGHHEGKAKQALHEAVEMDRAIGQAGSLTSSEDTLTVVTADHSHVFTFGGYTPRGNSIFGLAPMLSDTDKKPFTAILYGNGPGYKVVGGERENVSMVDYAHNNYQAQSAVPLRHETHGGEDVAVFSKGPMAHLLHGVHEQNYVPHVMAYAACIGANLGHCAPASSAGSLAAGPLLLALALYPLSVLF
D1 allo mod – allosteric modulators of human D1 dopamine receptor; P21728; HEK293 D1, CRE-luciferase, dopamine EC30 potentiation; actives deviate in either direction; B-score at 10 µM; hit rate 5.9% among 58,000; AID 641;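 active = luminescence count or its row- and column-corrected plate score outside the 99.7% band of the plate's sample wells, on either side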
FXIIa mix inh – blocks human factor XIIa in pooled compound mixtures. P00748. purified FXIIa, fluorogenic substrate. inhibition, % at 5 µM. hit rate 0.2% among 62,000
HePTP inhibitor – blocks human HePTP tyrosine phosphatase. AID 521. hit rate 0.64% among 110,000. recombinant HePTP phosphatase activity, OD absorbance. P35236. inhibition, % at 20 µM; in the data active = inhibition above about 50%
FXIa mix inh – inhibitors of human coagulation factor XIa, pooled mixtures; P03951; purified FXIa, fluorogenic substrate; inhibition, % at 5 µM; hit rate 0.19% among 62,000;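 also: each value is inhibition by a whole ten-compound pool holding the compound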
Candida biofilm – kills Candida albicans biofilms | C. albicans biofilm + clotrimazole, Alamar Blue | hit rate 0.14% among 85,000 | inhibition, % at 6 µM | AID 834;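 active = inhibition above 20%; inactive = inhibition below 20%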;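 also: preformed 24 hr biofilms exposed to compound for 48 hr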
D1 mod confirm – D1 receptor (human) allosteric modulation, confirmed; HEK293 D1 CRE-luciferase, dopamine EC30 potentiation; stronger effect = higher value; luminescence at 10 µM; hit rate 88% among 2,200; shares compounds with D1 allo mod;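 active = luminescence in either of two replicates above the same-plate mean plus 3 SD of the low-dose dopamine control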
D1 no dopamine – secondary test of D1 modulators: activity without dopamine | shares compounds with D1 allo mod | HEK293 D1 CRE-luciferase, luminescence, no dopamine; stronger effect = higher value | luminescence at 10 µM | hit rate 0.8% among 1,900 | AID 646; in the data active = luminescence above about 3900
Isoprot counter – alters isoproterenol CRE-luciferase response in HEK293 cells; shares compounds with D1 allo mod; HEK293 D1 CRE-luciferase, isoproterenol EC30 counter-screen; stronger effect = higher value; luminescence at 10 µM; hit rate 63% among 2,200; AID 647;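 active = luminescence in either replicate above plate mean of wells with a partly effective reference agonist dose plus 3 SD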;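 also: isoproterenol raises cAMP through native beta-adrenoceptor Gs so signal bypasses D1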
Each line names hits and unclear results; the compound was inactive in the other large screens (follow-up assays come after a bar, where shown). Rule as the data show it, unless noted: active = inhibition above about 20% (passing the limit was not always enough); inactive = the rest.

CCOC(=O)c1cc2c(=O)n3ccccc3nc2n(C(C)C)c1=NC(=O)c1ccncc1	D1 allo mod 5.7 | D1 mod confirm 16620 | D1 no dopamine inactive | Isoprot counter 4096
COCCN(CCOC)Cc1cc(=O)oc2cc3c(cc12)CCC3	D1 allo mod 2.41 | D1 mod confirm 9280 | Isoprot counter 2844
O=C(c1cc(-c2ccc3c(c2)OCO3)on1)N1CCN(c2ccccc2)CC1	none
COC(=O)c1ccc(COC(=O)c2ccc(-n3cnnn3)cc2)o1	D1 allo mod 6 | D1 mod confirm inactive | Isoprot counter inactive
CONC(=O)c1ccc(C(=O)c2c(C)cc(C)cc2C)cc1	none (no result: TNAP act DEA, D1 allo mod, FXIIa mix inh, FXIa mix inh, Candida biofilm)
Cc1ccc2c(c1)N(C(=O)CSc1nncn1C)C(C)(C)c1ssc(=S)c1-2	D1 allo mod 2.82 | D1 mod confirm 6228 | Isoprot counter 2648
O=C(Nc1ccccc1-c1ccccc1)c1cnccn1	D1 allo mod 5.2 | D1 mod confirm 9324 | D1 no dopamine inactive | Isoprot counter 2964
O=c1cc(-c2ccccc2)c2ccccc2[nH]1	D1 allo mod 10 | D1 mod confirm 12072 | D1 no dopamine inactive | Isoprot counter 3732
N#CC(C(N)=O)C(SCc1ccccc1)c1ccc(Br)cc1 (stereo unspecified)	none (no result: TNAP act DEA, D1 allo mod, FXIIa mix inh, FXIa mix inh, Candida biofilm)
NC(=O)CSc1nc2scc(-c3ccco3)c2c(=O)n1-c1ccccc1	D1 allo mod 3.4 | D1 mod confirm 10400 | Isoprot counter inactive
CC1(C)CC(=O)C=C(NCc2cccnc2)C1	none
COc1ccc(-c2ccc(SCC(=O)N3CCOCC3)nn2)cc1OC	D1 allo mod 12 | D1 mod confirm 27680 | D1 no dopamine inactive | Isoprot counter 4596
Cc1cccc(-c2cc3nc4c(c(N5CCCC(O)C5)n3n2)CCC4)c1 (stereo unspecified)	D1 allo mod 8.4 | D1 mod confirm 18448 | D1 no dopamine inactive | Isoprot counter 6432
COC(=O)c1ccc(CSc2ncnc3ccccc23)o1	D1 allo mod 4.5 | D1 mod confirm 9672 | Isoprot counter 3468
COc1ccc(OC)c(Cn2c(O)c(/C=C3\C=CC=N3)c(=O)[nH]c2=O)c1	none (no result: TNAP act DEA, D1 allo mod, FXIIa mix inh, FXIa mix inh, Candida biofilm)
N#CC1=C(N)Oc2n[nH]c(-c3cccs3)c2C1c1ccsc1 (stereo unspecified)	D1 allo mod 4.4 | D1 mod confirm 6176 | D1 no dopamine inactive | Isoprot counter inactive
CCC(=O)NNC(=O)c1cc(=O)[nH]c2ccccc12	none (no result: TNAP act DEA, D1 allo mod, FXIIa mix inh, FXIa mix inh, Candida biofilm)
Cc1ccc(N(Cc2ccco2)C(=O)c2cccc(S(=O)(=O)N(C)C)c2)cc1	D1 allo mod 2.96 | D1 mod confirm 11896 | D1 no dopamine inactive | Isoprot counter 3180
CC1CN(C(=O)c2cnn(-c3ccccc3)c2NC(=O)c2cccc(F)c2)CC(C)O1 (stereo unspecified)	none (no result: TNAP act DEA, D1 allo mod, FXIIa mix inh, FXIa mix inh, Candida biofilm)
COc1cc(-c2nc(S(=O)(=O)c3ccc(Cl)cc3)c(N3CCOCC3)o2)cc(OC)c1OC	none
CCOC(=O)c1cc2c(=O)n3ccccc3nc2n(CCCOC)c1=NC(=O)C(C)(C)C	D1 allo mod 4.8 | D1 mod confirm 7076 | D1 no dopamine inactive | Isoprot counter inactive
Nc1n[nH]c(N)c1N=Nc1ccc(F)cc1	none (no result: TNAP act DEA, D1 allo mod, FXIIa mix inh, FXIa mix inh, Candida biofilm)
O=C(NCc1cccs1)C1CC(c2ccccc2O)=NO1 (stereo unspecified)	D1 allo mod 2.8 | D1 mod confirm 6344 | D1 no dopamine inactive | Isoprot counter inactive
Cc1ccc(-c2csc3nnc(SCc4csc(C)n4)n23)cc1	D1 allo mod 9.31 | D1 mod confirm 22688 | D1 no dopamine inactive | Isoprot counter 5044
COc1ccc(-c2cc3nc(C4CCN(C(=O)OC(C)(C)C)CC4)c(C(=O)O)cn3n2)cc1	D1 allo mod 9.2 (no result: Candida biofilm) | D1 mod confirm 14492 | D1 no dopamine inactive | Isoprot counter 4680
CCCCCn1c(SC(C)C(C)=O)nc2c1c(=O)[nH]c(=O)n2C (stereo unspecified)	D1 allo mod 8 | D1 mod confirm 20968 | D1 no dopamine inactive | Isoprot counter 5320
COc1ccc(C(=O)Nn2c(C)ccc2C)cc1OC	D1 allo mod 9.63 | D1 mod confirm 11780 | D1 no dopamine inactive | Isoprot counter 3972
O=C(CSc1nc2c(c(=O)n1-c1ccc(F)cc1)SCC2)N1CCCC1	none (no result: Candida biofilm)
COc1ccc(-c2nnc(SCC(=O)N3CCCCC3)o2)cc1OC	none
COc1ccc(C2C(C(=O)OCCc3ccccc3)=C(C)NC3=C2C(=O)CCC3)cc1 (stereo unspecified)	none (no result: TNAP act DEA, D1 allo mod, FXIIa mix inh, FXIa mix inh, Candida biofilm)
O=c1c2ccccc2nc(SCc2ccccc2)n1Cc1ccco1	none
C/C(=N\NC(=O)c1cc(C)[nH]n1)c1ccc(C)cc1	none (no result: TNAP act DEA, D1 allo mod, FXIIa mix inh, FXIa mix inh, Candida biofilm)
Cc1nc2ccccc2c2oc(C(=O)NCCN3CCN(C)CC3)cc12	D1 allo mod 2.65 | D1 mod confirm inactive | D1 no dopamine inactive | Isoprot counter inactive
CCCCOc1nc(N)nc(-c2ccccc2)n1	D1 allo mod 15 | D1 mod confirm 19712 | D1 no dopamine inactive | Isoprot counter 3520
CCOCC(=O)Nc1nnc(Cc2ccc(OC)c(OC)c2)s1	D1 allo mod 7.8 | D1 mod confirm 12160 | Isoprot counter 2996
CCS(=O)(=O)n1nc(-c2ccc(C)cc2)nc1N	none
CCN1CCN(Cc2ccc(NC(=O)Nc3ccc(OC)cc3)cc2)CC1	none
O=C1c2ccccc2NC(c2ccccc2[N+](=O)[O-])N1O (stereo unspecified)	none (no result: TNAP act DEA, D1 allo mod, FXIIa mix inh, FXIa mix inh, Candida biofilm)
O=C1c2ccccc2C(=O)N1c1cccc(S(=O)(=O)N2CCCCC2)c1	none (no result: TNAP act DEA, D1 allo mod, FXIIa mix inh, FXIa mix inh, Candida biofilm)
O=C(C[n+]1ccccc1)OCC12CC3CC(CC(C3)C1)C2	none (no result: TNAP act DEA, D1 allo mod, FXIIa mix inh, FXIa mix inh, Candida biofilm)
CCCn1c(SCC(N)=O)nc2c(c1=O)C1(CCCC1)Cc1ccccc1-2	none (no result: D1 allo mod, FXIIa mix inh, FXIa mix inh)
O=C(Nc1nc2c(s1)CCCC2)c1ccc2ncsc2c1	none (no result: D1 allo mod)
Nc1nnc(-c2ccccc2)c(-c2ccccc2)n1	D1 allo mod 20 | D1 mod confirm 20640 | D1 no dopamine inactive | Isoprot counter 4536
COc1cc(OC)cc(C(=O)NCCC2=CCCCC2)c1	none (no result: TNAP act DEA, D1 allo mod, FXIIa mix inh, FXIa mix inh, Candida biofilm)
CC1(C)CC(=O)C(C(/C=C/c2ccccc2)C2=C(O)CC(C)(C)CC2=O)C(=O)C1 (stereo unspecified)	none (no result: TNAP act DEA, D1 allo mod, FXIIa mix inh, FXIa mix inh, Candida biofilm)
CCOC(=O)c1cc2c(C(F)(F)F)cc(-c3cccnc3)nc2o1	D1 allo mod 5.3 | D1 mod confirm 6932 | D1 no dopamine inactive | Isoprot counter 2892
CC(C)(C)c1ccc(/C=N/N=C2\NC(=O)C(CC(=O)O)S2)cc1 (stereo unspecified)	none (no result: TNAP act DEA, D1 allo mod, FXIIa mix inh, FXIa mix inh, Candida biofilm)
COc1ccc(CCn2c(C)cc3c(c2=O)C(c2ccc4c(c2)OCO4)C(C#N)=C(N)O3)cc1OC (stereo unspecified)	D1 allo mod 10.8 (no result: FXIIa mix inh, FXIa mix inh) | D1 mod confirm 14224 | D1 no dopamine inactive | Isoprot counter 3352
